{"source": "PubChem BioAssay AID2716", "about": "(Broad Institute, 2010)", "note": "The campaign covered roughly 320,000 compounds. About 3,300 (1%) were called active. This is one part of a sample in which actives are shown more often than they occur. Unmarked numbers belong to inactive results.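 Rule for the calls: active = every valid replicate shows activation above 250% relative to neutral control wells; inactive = the rest, any valid replicate at or below 250%.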"}
{"test": "yeast Mot1-301 growth rescue at high temperature, primary screen, SUMOylation pathway inhibitor project, S. cerevisiae, ATP luminescence, 38.5C (AID 2716);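 note: OY570 slx delta 5 strain wells were the positive control but not used for scaling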", "settings": "S. cerevisiae Mot1-301 growth rescue, at 18.8 µM, stronger effect = higher value, percent above DMSO median, 100 means doubled"}
{"smiles": "Cc1ccc(NC(=O)CCC(=O)N/N=C/c2ccco2)c(C)c1", "growth rescue": "-4.26%"}
{"smiles": "CCCCn1c(-c2cccc(C)c2)nc2cc3[nH]c(=O)c(C(C)C)nc3cc21", "growth rescue": "-29.3%"}
{"smiles": "O=C1CC(c2ccccc2)C(=O)N1c1cccc(O)c1", "note": "(configuration not stated)", "growth rescue": "564% (active)"}
{"smiles": "COc1ccc(OC)c(C(=O)NC(CC(N)=O)c2ccc(N3CCC(N4CCCCC4)CC3)c([N+](=O)[O-])c2)c1", "note": "(configuration not stated)", "growth rescue": "-11.8%"}
{"smiles": "Cc1ccccc1OCCC(=O)Nc1c(C)n(C)n(-c2ccccc2)c1=O", "growth rescue": "-23.7%"}
{"smiles": "Cc1ccc(C(c2sc3nc(C)nn3c2O)N2CCN(c3ccccc3)CC2)cc1", "note": "(configuration not stated)", "growth rescue": "6.75%"}
{"smiles": "Cc1ccc(NC(=O)[C@H](Cc2ccccc2)NC(=O)C2CCNCC2)cc1", "growth rescue": "2.72%"}
{"smiles": "CCOC(=O)c1cc(-c2ccccc2C)n(Cc2cc(C)no2)n1", "growth rescue": "-17.1%"}
{"smiles": "COc1ccc(Cl)cc1-n1c(C)cc(C(=O)OCC(=O)N2CC(=O)Nc3ccccc32)c1C", "growth rescue": "-14.8%"}
{"smiles": "CN(NC(=O)c1ccccc1)c1nc2ccccc2nc1C(F)(F)F", "growth rescue": "29.8%"}
{"smiles": "N/C(=N\\OC(=O)Nc1ccccc1)c1ccno1", "growth rescue": "4.96%"}
{"smiles": "COC(=O)Cc1ccc(OC(=O)C2CCN(S(=O)(=O)c3ccc(OC)c(OC)c3)CC2)cc1", "growth rescue": "-14.9%"}
{"smiles": "COc1ccccc1CC(=O)Nc1ccc([N+](=O)[O-])cc1OC", "growth rescue": "-7.23%"}
{"smiles": "O=C(CCNC(=O)c1ccc([N+](=O)[O-])cc1)Nc1ccccc1N1CCOCC1", "growth rescue": "-1.52%"}
{"smiles": "CNS(=O)(=O)c1ccc(NC(=O)Nc2ccc3c(c2)OCO3)cc1", "growth rescue": "-8%"}
{"smiles": "Cc1ccc(N2C(=O)CC(Sc3ncn[nH]3)C2=O)cc1", "note": "(configuration not stated)", "growth rescue": "287% (active)"}
{"smiles": "O=C(NCCc1ccco1)c1ccc(OCc2cn3ccccc3n2)cc1", "growth rescue": "-7.98%"}
{"smiles": "CCCCC1=CC2=CC(=O)C(C)(OC(=O)CC)C(=O)C2=CN1CCCOC(C)C", "note": "(configuration not stated)", "growth rescue": "499% (active)"}
{"smiles": "Cc1ccc(CSCC(=O)N(C)CC(=O)Nc2cccc(F)c2)cc1", "growth rescue": "-8.64%"}
{"smiles": "COCCCNC(=O)C1CCC(CNS(=O)(=O)c2ccc(OC)cc2)CC1", "note": "(configuration not stated)", "growth rescue": "-13.1%"}
{"smiles": "Cc1ccsc1C1C(C#N)=C(N)OC2=C1C(=O)CC(C)C2", "note": "(configuration not stated)", "growth rescue": "-1.54%"}
{"smiles": "Cc1ccc2c(c1)N(CC(=O)NCC1CCCO1)C(=O)CO2", "note": "(configuration not stated)", "growth rescue": "346% (active)"}
{"smiles": "Cc1sc2nc(CSCC(=O)Nc3c(Cl)cccc3Cl)[nH]c(=O)c2c1C", "growth rescue": "2.95%"}
{"smiles": "CCC(=O)Nc1ccc(C(=O)CSc2nnc(CNc3ccc(Cl)cc3)o2)cc1OC", "growth rescue": "-12.4%"}
{"smiles": "CCCC[C@H]1COCCS(=O)(=O)N1Cc1cccc(Cl)c1", "growth rescue": "-7.4%"}
{"smiles": "Cc1ccc(S(=O)(=O)N(C)C)cc1NC(=O)COC(=O)C1COc2ccccc2O1", "note": "(configuration not stated)", "growth rescue": "-1.18%"}
{"smiles": "Cc1ccc(NC(=O)Nc2cccc(C(F)(F)F)c2)nc1", "growth rescue": "471% (active)"}
{"smiles": "Cc1ccc(Nc2cc(C)nc3c(C)ccc([N+](=O)[O-])c23)cc1", "growth rescue": "888% (active)"}
{"smiles": "CCC1(CC)NC(=O)N(CC(=O)OCC(=O)NC(=O)c2ccccc2)C1=O", "growth rescue": "663% (active)"}
{"smiles": "O=C1OCC2=C1C(c1ccccc1)CC(=O)N2c1cccc(F)c1", "note": "(configuration not stated)", "growth rescue": "4.11%"}
{"smiles": "CCCCn1c(SCC(=O)NCCc2ccc(OC)c(OC)c2)nc2c1c(=O)n(C)c(=O)n2C", "growth rescue": "-22.4%"}
{"smiles": "CC(CN1CCCCC1)c1ccccc1", "note": "(configuration not stated)", "growth rescue": "7.87%"}
{"smiles": "O=C(CCNC(=O)c1ccc(Br)cc1)NCCCc1ccccc1", "growth rescue": "0.819%"}
{"smiles": "CCC(C)(C)NC(=O)C(c1ccc(OC)cc1)N(C(=O)CCC(=O)Nc1cc(C)on1)c1ccc(OC)cc1OC", "note": "(configuration not stated)", "growth rescue": "-19.3%"}
{"smiles": "CC(OC(=O)c1ccc(Cl)cc1O)C(=O)NCCC1=CCCCC1", "note": "(configuration not stated)", "growth rescue": "17.1%"}
{"smiles": "Cc1cc(Br)ccc1NC(=O)c1sc2ncn(CC(=O)N3CCN(c4ccccn4)CC3)c(=O)c2c1C", "growth rescue": "-24.4%"}
{"smiles": "O=Cc1ccc(Oc2cccc(C(F)(F)F)c2)nc1", "growth rescue": "554% (active)"}
{"smiles": "O=S(=O)(Nc1ncnc2sccc12)c1cccc(F)c1", "growth rescue": "5.08%"}
{"smiles": "CCC(C)(C)NC(=O)C(c1cccc(OC)c1OC)N(CC(C)C)C(=O)CCC(=O)Nc1cc(C)on1", "note": "(configuration not stated)", "growth rescue": "13.1%"}
{"smiles": "Cc1cc(Nc2ccc(N3CCOCC3)cc2)c2cccc(C)c2n1", "growth rescue": "-0.464%"}
{"smiles": "CCOC(=O)c1ccccc1N1C(=O)C2Sc3[nH]c(=O)sc3C(/C=C/c3ccccc3)C2C1=O", "note": "(configuration not stated)", "growth rescue": "0.0979%"}
{"smiles": "O=C(Nc1cccc(F)c1)NC1CCCCCCC1", "growth rescue": "2.77%"}
{"smiles": "CCOc1ccc(C(C)C)cc1S(=O)(=O)n1nc(C)cc1C", "growth rescue": "-14.9%"}
{"smiles": "CCc1cc2c(=O)c(-c3ccon3)c(N)oc2cc1OC", "growth rescue": "-11.8%"}
{"smiles": "CCC(C(=O)NC1CCCCC1)N(C(=O)c1snc(C(N)=O)c1N)c1ccc(OC)cc1OC", "note": "(configuration not stated)", "growth rescue": "-10.5%"}
{"smiles": "Cc1nc2ccc(C(=O)N(C)CC3CCCN(CCc4ccc(Cl)cc4)C3)cc2[nH]1", "note": "(configuration not stated)", "growth rescue": "3.97%"}
{"smiles": "Cc1ccc(Cc2nnc(SCC(=O)Nc3ccccc3C)[nH]c2=O)cc1", "growth rescue": "579% (active)"}
{"smiles": "CCn1c(=N)c(C(=O)NCCCOC)cc2c(=O)n3cccc(C)c3nc21", "growth rescue": "327% (active)"}
{"smiles": "Cc1nn(CCOc2ccccc2)c(=O)n1-c1ccccc1F", "growth rescue": "1160% (active)"}
{"smiles": "Cc1ccc(S(=O)(=O)CC(=O)Nc2c(C)n(C)n(-c3ccccc3)c2=O)cc1", "growth rescue": "-28%"}
{"smiles": "Cc1cc(C)cc(NC(=O)C2CCCN(S(=O)(=O)c3ccc4[nH]c(=O)ccc4c3)C2)c1", "note": "(configuration not stated)", "growth rescue": "2800% (active)"}
{"smiles": "O=C(COC(=O)c1ccccc1C(=O)c1ccccc1)c1ccco1", "growth rescue": "524% (active)"}
{"smiles": "Cc1ccc2[nH]c(=O)c(CC(=O)O)c(-c3ccccc3)c2c1", "growth rescue": "-1.66%"}
{"smiles": "O=C(NNC(=O)c1ccc(-n2cncn2)c([N+](=O)[O-])c1)c1ccccc1", "growth rescue": "126%"}
{"smiles": "CC1CCN(S(=O)(=O)c2ccc3[nH]c(=O)ccc3c2)CC1", "growth rescue": "14.3%"}
{"smiles": "CCCCNC(=O)Cn1nc(C)c(S(=O)(=O)N2CCOCC2)c1C", "growth rescue": "-1.53%"}
{"smiles": "O=C(NCCCN1CCOCC1)c1cn(-c2ccccc2)nc1-c1ccc(F)cc1", "growth rescue": "-27.9%"}
{"smiles": "Cc1cccc(NC(=S)N(CCN(C)C)C(C)c2ccco2)c1", "note": "(configuration not stated)", "growth rescue": "58.7%"}
{"smiles": "CCOC(=O)[C@@H]1[C@H]2COc3ccc(Br)cc3[C@H]2N2C(=O)N(c3ccc(C)cc3)C(=O)[C@@]12C", "growth rescue": "5.35%"}
{"smiles": "CCCCNC(=O)CN1C(=O)NC(Cc2ccccc2)(Cc2ccccc2)C1=O", "growth rescue": "-4.3%"}
{"smiles": "O=C(Nc1ccccc1F)c1ccc2c(c1)OCO2", "growth rescue": "3.63%"}
{"smiles": "CCN(CC)c1ccc(C(=O)OCC(=O)c2ccco2)cc1", "growth rescue": "-12.1%"}
{"smiles": "COc1cccc(N(CC(=O)NCc2ccccc2)C(=O)CCC(=O)Nc2nccs2)c1", "growth rescue": "-6.15%"}
{"smiles": "O=C(c1cc(Cl)cc(Cl)c1)N1CCC(=O)N(C(COCc2ccccc2)Cc2ccccc2)CC1", "note": "(configuration not stated)", "growth rescue": "-7.87%"}
{"smiles": "N#CC1=C(N)OC2=C(C(=O)CCC2)C1C1CC=CCC1", "note": "(configuration not stated)", "growth rescue": "435% (active)"}
{"smiles": "C[C@H](CO)N1C[C@H](C)[C@@H](CN(C)C(=O)NC2CCCCC2)Oc2ccc(NC(=O)c3ccncc3)cc2C1=O", "growth rescue": "-1.03%"}
{"smiles": "CN(NC(=O)c1ccccc1F)c1nc(C(F)(F)F)nc2ccccc12", "growth rescue": "658% (active)"}
{"smiles": "COc1ccc(CCNC(=O)CCC(=O)NC2CCCCC2)cc1OC", "growth rescue": "26.5%"}
{"smiles": "Cc1ccc(S(=O)(=O)N(C)c2nc3ccccc3n3c(C(C)C)nnc23)cc1", "growth rescue": "138%"}
{"smiles": "CN1CCN(C(=O)c2ccc(-c3ccc(Br)cc3)o2)CC1", "growth rescue": "14%"}
{"smiles": "Cc1cc(Nc2ccc(C(=O)N3CCCCC3)cc2)c2cccc(C)c2n1", "growth rescue": "397%"}
{"smiles": "Nc1nc(SCc2cccc(Br)c2)n[nH]1", "growth rescue": "332% (active)"}
{"smiles": "COC(=O)CCCC1=CC2=CC(=O)C(C)(OC(=O)c3cccs3)C(=O)C2=CN1CC(C)C", "note": "(configuration not stated)", "growth rescue": "13.6%"}
{"smiles": "NC1=C([N+](=O)[O-])C(c2ccccc2)C2=C(CCCC2=O)O1", "note": "(configuration not stated)", "growth rescue": "-9.51%"}
{"smiles": "Cc1nn(Cc2ccccc2)c(C)c1NS(=O)(=O)c1ccccc1", "growth rescue": "0.754%"}
{"smiles": "O=C(NCCN1CCOCC1)/C(=C/c1ccc(F)cc1)NC(=O)c1ccccc1", "growth rescue": "93.9%"}
{"smiles": "CCNC(=O)CC1C(=O)N(c2ccc(F)cc2)C(=O)N1Cc1cccs1", "note": "(configuration not stated)", "growth rescue": "-6.29%"}
{"smiles": "CCc1nccn1S(=O)(=O)c1cccc([N+](=O)[O-])c1", "growth rescue": "1.13%"}
{"smiles": "O=C(Nc1nn(Cc2ccccc2F)cc1Br)c1cccs1", "growth rescue": "13%"}
{"smiles": "Cc1ccc([C@@H]2CC=C(C(=O)O)[C@H](c3cccc(Cl)c3)N2S(=O)(=O)c2ccc(C)cc2)cc1", "growth rescue": "24.4%"}
{"smiles": "CCc1nc2ccccc2c(C(=O)OC2CCCCC2=O)c1C", "note": "(configuration not stated)", "growth rescue": "377% (active)"}
{"smiles": "COc1ccccc1NS(=O)(=O)c1ccc(C)c(C(=O)NNC(=O)c2csc(N3CCOCC3)n2)c1", "growth rescue": "6.56%"}
{"smiles": "O=C(Oc1ccccc1Cl)c1ccc(N2CCOCC2)c([N+](=O)[O-])c1", "growth rescue": "334% (active)"}
{"smiles": "O=C(O)c1c(NC(=O)N2CCCC2)sc2c1CCCC2", "growth rescue": "2.52%"}
{"smiles": "COc1cccc2cc(C(=O)NCc3ccc(C)cc3)c(=N)oc12", "growth rescue": "-7.41%"}
{"smiles": "N#Cc1ccc(S(=O)(=O)NCC(=O)OCC(=O)NCCc2ccccc2)cc1", "growth rescue": "0.284%"}
{"smiles": "COc1ccc(OC)c(NC(=O)CSc2nc(-c3ccccc3)cc(=O)[nH]2)c1", "growth rescue": "371%"}
{"smiles": "O=S(=O)(NCCc1ccc(F)cc1)c1cccc2cccnc12", "growth rescue": "-5.12%"}
{"smiles": "C=CCC(Nc1ccccc1)c1cccc(OC)c1OC", "note": "(configuration not stated)", "growth rescue": "-16.1%"}
{"smiles": "Cc1cc(C)c(S(=O)(=O)Nc2c(C)n(C)n(-c3ccccc3)c2=O)cc1[N+](=O)[O-]", "growth rescue": "-5.42%"}
{"smiles": "CCS(=O)(=O)N1CCCC(C(=O)NCCCN(C)Cc2ccccc2)C1", "note": "(configuration not stated)", "growth rescue": "2.83%"}
{"smiles": "CSCCC(NC(=O)c1ccccc1)C(=O)N1CCCCCCC1", "note": "(configuration not stated)", "growth rescue": "-4.42%"}
